Our source for the growth values is PubChem BioAssay (NCI).

Compounds without any hit were thinned out: in the full panel of roughly 83,000, 20% have a hit.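 Growth was measured after 48 h exposure to one concentration of compound in 96-well plates. Values under 10 count as active.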 Calls of active or inactive are those of the source.

The experiment has as its system SNB-75 CNS. Kind of experiment: NCI-60 one-dose screen, 48 h (100 = growth as untreated, 0 = no growth, -100 = all killed). The following applies: 10 µM unless noted.
`CCCCCC(=O)OCCC1CCCCC1`: the growth was 89.1% (inactive).
On to `CC(C)OCC(CCl)OC(=O)Nc1ccccc1` (stereo unspecified), for which the growth is 92.2% (inactive).
Regarding `Oc1cccc(CNC2CCCCC2)c1`, the growth was 90.4% (inactive).
Next, `C=CCC(OC(C)=O)c1ccc(OC)c(OC)c1` (stereo unspecified): 98.8% (inactive).
Under `COC1OC(CO)C(OC)C(O)C1O` (stereo unspecified) stands 103% (inactive).
Under `O=S(Cc1ccccc1)/C(=C/NC(=S)Nc1ccccc1)c1ccccc1` (stereo unspecified) stands 80.2% (inactive); under `Oc1ccc(N=Cc2ccc(OCc3ccccc3)cc2)cc1`, 92.1% (inactive); under `CCCCCCCCCCCCCCCCCC(=O)NCCNC(=O)CCCCCCCCCCCCCCCCC`, 82.8% (inactive).
Turning to `O=C1C=C(c2ccccc2)C(O)(c2ccccc2)C1` (stereo unspecified), the growth was 77.6% (inactive).
For the compound `Nc1ncc([N+](=O)[O-])cn1`, the growth is 99.1% (inactive).
`CCN(C(C)=O)c1ccc([N+](=O)[O-])cc1`: the growth is 108% (inactive).
For the compound `C1C[S+]2CC[S+]1CC2`, the growth is 117% (inactive).
Next, `NC(=O)OCCO`: 110% (inactive); `COC1CC(OC(=O)c2ccc([N+](=O)[O-])cc2)C(COC(=O)c2ccc([N+](=O)[O-])cc2)O1` (stereo unspecified): 87.3% (inactive); `CC(=O)c1cc(O)ccc1O`: 103% (inactive).
Under `Cc1c(Cl)cccc1NC(=S)NC(=O)c1ccccc1` stands 90.5% (inactive).
Next, `Cc1cc(Cl)cc(Cc2cc(Cl)cc(C)c2O)c1O`: 19.3% (inactive).
As to `CCCOCc1cn[nH]n1`, the growth is 98.1% (inactive).
For the compound `Cc1ccc(C(C)C)c(OCC(=O)O)c1`, the growth was 99.3% (inactive).
Under `OC(CBr)CCBr` (stereo unspecified) stands 73.9% (inactive); under `CC(CCC#N)(CCC#N)C(=O)c1ccccc1`, 96.7% (inactive).
